STAT3 SMM: binds human STAT3 on microarray; AID 624138; calls only; Small molecule microarray, His-STAT3 binding, anti-His fluorescence; P40763; actives 0.2% (n = 17,000);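 active = compounds whose four printed spots each show fluorescence over background unusually high for their array block, chance value under 7%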
NFkB SMM: NF-kappa-B p105 (human) binding; P19838; calls only; actives 1.3% (n = 17,000); Small molecule microarray, anti-His fluorescence binding;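 active = spot fluorescence over background significantly raised, with a chance value under 7% in all four replicate spots of the compound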;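 also: probe protein is his-tagged human p50 processed subunit at 1 µg/ml; raw spot fluorescence signals with no normalization applied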
mut p53 react: restores mutant p53 pathway signaling in SW480 cells | SW480 PUMA-promoter luciferase, p53 mutant reactivation | activation, % at 9.98 µM | actives 1.5% (n = 28,000) | AID 624151; in the data active = activation above about 52%
mut p53 SMM: binders of human mutant p53. small molecule microarray binding, anti-GST fluorescence. calls only. actives 0.4% (n = 17,000). AID 624136;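 active = compounds whose four printed spots each glow above background more than chance allows, each with a p-value under 7%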
c-Myc SMM: c-Myc (human) binding | small molecule microarray, His-c-Myc binding, anti-His fluorescence | calls only | actives 1.5% (n = 17,000) | AID 624141;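 active = spot fluorescence over background with P-value below 7% in all four replicate spots, showing protein binding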;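 also: score is binary with 100 for all four spots passing and 0 otherwise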
Target sequence (P01106 whole entry, looked up): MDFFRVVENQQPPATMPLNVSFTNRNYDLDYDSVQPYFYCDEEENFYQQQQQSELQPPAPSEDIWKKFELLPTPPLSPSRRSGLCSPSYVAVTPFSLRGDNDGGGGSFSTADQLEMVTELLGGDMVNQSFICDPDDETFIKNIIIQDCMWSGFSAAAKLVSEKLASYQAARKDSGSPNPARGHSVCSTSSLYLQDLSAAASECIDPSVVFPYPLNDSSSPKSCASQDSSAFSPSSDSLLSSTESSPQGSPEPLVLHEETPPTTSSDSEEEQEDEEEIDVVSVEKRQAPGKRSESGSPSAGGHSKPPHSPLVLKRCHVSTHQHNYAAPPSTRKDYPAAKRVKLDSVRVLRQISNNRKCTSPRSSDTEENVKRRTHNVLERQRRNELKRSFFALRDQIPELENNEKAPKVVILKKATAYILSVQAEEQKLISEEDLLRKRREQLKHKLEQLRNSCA
* hit, by the source's call; i = inactive; nt = no result given; + = active, no number. A selection: hits, their analogues and other compounds. The true share with any hit is near 2.6%.

SMILES | STAT3 SMM | NFkB SMM | mut p53 react | mut p53 SMM | c-Myc SMM
CNC[C@@H]1OCCCC[C@@H](C)Oc2ccc(NC(=O)Nc3ccccc3)cc2C(=O)N([C@H](C)CO)C[C@@H]1C | i | i | 5 | i | i
C[C@H](CO)N1C[C@H](C)[C@@H](CN(C)CC2CCCCC2)Oc2ccc(N(C)C)cc2C1=O | i | i | 8 | i | i
C[C@H]1CN([C@@H](C)CO)C(=O)c2cccc(NC(=O)c3nc4ccccc4s3)c2O[C@H]1CN(C)S(=O)(=O)c1cccs1 | i | i | 2 | i | i
Cc1ccc2nc(-c3ccc(NC(=O)Cn4nc([N+](=O)[O-])c(Cl)c4C)cc3)sc2c1 | nt | nt | 80* | nt | nt
C[C@@H]1CN([C@@H](C)CO)C(=O)c2cc(NS(C)(=O)=O)ccc2O[C@@H](C)CCCCO[C@@H]1CN(C)C(=O)Nc1ccc(C(F)(F)F)cc1 | + | i | -4 | i | i
Cc1ccccc1OCC(=O)Nc1cccc(-c2nc3ccccc3s2)c1 | i | i | 79* | i | i
CC(=O)c1ccc(NC(=O)CSc2nc(C)cc(C)c2C#N)cc1 | i | i | 140* | i | i
COc1ccc(CNc2nc(-c3ccc(Cl)cc3)nn2C(=O)c2ccco2)cc1 | nt | nt | 87* | nt | nt
c1ccc(OCCCc2nc(-c3ccccn3)no2)cc1 | i | i | 69* | i | i
CC(C)c1ccc(NC(=O)CSc2nnc(-c3ccccc3Cl)n2C)cc1 | nt | nt | -14 | nt | nt
Cc1c(Br)ccc(NC(=O)CSc2nnc(-c3ccc(Cl)cc3)n2C)c1C | nt | nt | 107* | nt | nt
C[C@@H]1O[C@@H](O[C@H]2[C@H](O[C@H]3CC[C@@]4(C)C(CC[C@]5(C)C4CC=C4C6CC(C)(C)CC[C@]6(C(=O)O[C@@H]6O[C@H](CO[C@@H]7O[C@H](CO)[C@@H](O[C@@H]8O[C@@H](C)[C@H](O)[C@@H](O)[C@H]8O)[C@H](O)[C@H]7O)[C@@H](O)[C@H](O)[C@H]6O)CC[C@]45C)C3(C)C)OC[C@H](O)[C@@H]2O)[C@H](O)[C@H](O)[C@H]1O (stereo partly specified) | i | i | -19 | i | i
CCCNC(=O)N(C)C[C@@H]1Oc2cc(C#CC(C)C)ccc2S(=O)(=O)N([C@@H](C)CO)C[C@@H]1C | nt | nt | 2 | nt | nt
Nc1ccc(-c2cc(=O)c3cc(O)ccc3o2)cc1 | i | i | 26 | i | i
Cc1sc(NC(=S)NC(=O)Cc2cccc3ccccc23)c(C(N)=O)c1C | i | i | 0 | i | i
C[C@H](CO)N1C[C@H](C)[C@H](CN(C)C(=O)C2CCCCC2)OCCCC[C@H](C)Oc2ccc(NS(=O)(=O)c3ccccc3)cc2C1=O | + | i | -16 | i | i
CNC[C@@H]1Oc2ccc(NC(=O)c3ccncc3)cc2CC(=O)N([C@@H](C)CO)C[C@@H]1C | i | i | 2 | i | i
C=CCN1C(=O)/C(=C2\SC(N3CCCCC3)=NC2=O)c2ccccc21 | nt | nt | 68* | nt | nt
CN(CC(=O)O)S(=O)(=O)c1cc(Cl)ccc1Cl | i | + | 4 | i | +
Cc1c(NC(=O)COc2ccc(Br)cc2)cccc1-c1nc2ncccc2o1 | i | i | 54* | i | i
O=C(O)CCC(=O)Nc1ccccc1C(=O)O | i | i | -4 | i | +
NC(=O)NCC#Cc1ccc2c(c1)[C@]1(C(=O)N2)[C@H](c2ccccc2OCCO)N2[C@H](c3ccccc3)[C@H](c3ccccc3)OC(=O)[C@H]2[C@@H]1C(N)=O | i | i | nt | i | i
CCc1cccc(OCC(=O)Nc2cccc(-c3nnc(-c4ccccc4)o3)c2)c1 | nt | nt | 98* | nt | nt
Nc1nc(CSc2ccccn2)nc(Nc2ccccc2)n1 | nt | nt | 89* | nt | nt
COc1ccccc1C(=O)Nc1ccc2c(c1)nc(CCNC(C)=O)n2C | nt | nt | 131* | nt | nt
SMILES | STAT3 SMM | NFkB SMM | mut p53 react | mut p53 SMM | c-Myc SMM
CCC(=O)Nc1ccc(Cl)c(NC(=O)COc2ccc(Br)cc2)c1 | nt | nt | 18 | nt | nt
Cc1cc(C)cc(OCC(=O)Nc2cccc(-c3nnc(-c4ccco4)o3)c2)c1 | nt | nt | 42 | nt | nt
CC(C)NC(=O)N(C)C[C@@H]1OCCCC[C@@H](C)Oc2ccc(NC(=O)c3ccncc3)cc2C(=O)N([C@H](C)CO)C[C@@H]1C | i | i | 7 | i | i
C[C@H]1CN([C@@H](C)CO)C(=O)Cc2cc(NC(=O)Cc3cn(C)c4ccccc34)ccc2O[C@H]1CN(C)S(=O)(=O)c1cn(C)cn1 | i | i | -10 | i | i
C[C@@H]1CCCCO[C@H](CN(C)S(=O)(=O)c2cccs2)[C@H](C)CN([C@H](C)CO)C(=O)c2cc(NC(=O)NC3CCCCC3)ccc2O1 | i | i | nt | i | i
COc1ccc(OCC(=O)Nc2cc(-c3nc4ccccc4s3)ccc2C)cc1 | nt | nt | 30 | nt | nt
O=C(NCc1ccccc1)[C@@]1(Cc2ccccc2)N=C(c2ccc(OCCCO)cc2)O[C@H]1c1ccccc1 | i | i | nt | + | i
Cc1cccc(OCC(=O)Nc2cccc(-c3nnc(-c4ccccc4)o3)c2)c1 | nt | nt | 91* | nt | nt
C[C@@H]1CN([C@H](C)CO)C(=O)Cc2cc(NC(=O)Nc3cccc4ccccc34)ccc2O[C@@H]1CN(C)C(=O)Nc1cccc2ccccc12 | i | + | -45 | i | +
O=C(CSc1nnc(-c2ccccc2)o1)Nc1cccc(Br)c1 | nt | nt | 102* | nt | nt
Cc1ccc(-c2cc(C(=O)NCc3cccnc3)c3cc(Br)ccc3n2)cc1 | nt | nt | 67* | nt | nt
CS(=O)(=O)N(CC(=O)O)c1ccc(C23CC4CC(CC(C4)C2)C3)cc1 | i | i | 3 | i | +
C[C@H](CO)N1C[C@H](C)[C@H](CN(C)S(=O)(=O)c2cccs2)OCCCC[C@H](C)Oc2ccc(NC(=O)c3ccncc3)cc2C1=O | i | + | -11 | i | i
C[C@@H]1CN([C@@H](C)CO)C(=O)c2cc(NC(=O)Nc3ccccc3)ccc2O[C@@H](C)CCCCO[C@H]1CN(C)Cc1ccncc1 | i | i | -4 | i | +
Cc1cc(Oc2ccccc2)nc(SCC(=O)Nc2ccc(Cl)cc2Cl)n1 | nt | nt | -1 | nt | nt
O=C(O)Cn1nnnc1-c1ccc(F)cc1 | i | + | -4 | i | +
Cc1cc(=O)[nH]c(SCCOc2ccc(Br)cc2Cl)n1 | nt | nt | 80* | nt | nt
C[C@@H]1CN([C@H](C)CO)C(=O)c2cc(NC(=O)Nc3ccc4c(c3)OCO4)ccc2O[C@@H](C)CCCCO[C@@H]1CN(C)C(=O)c1ccccc1 | i | i | 1 | i | i
